This is an account of results in PubChem BioAssay.

Active and inactive are the calls of the source.

Assay [1] concerns Human papillomavirus type 1a protein E7 (residues 44-93). Put plainly: small molecules binding HPV E7 44-93 – biochemical, small-molecule microarray, residues 44-93, 635 nm fluorescence, primary screen (AID 1108).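 Further: E7 fragment applied at 1 µg/mL in TBST for 1 h at 4 C; score combines spot fluorescence with its signal to noise ratio.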 The note with it: fluorescence 635 nm, higher = more signal.
Assay [2] in a line: hepatitis C replication reporter changes, two-sided – Huh7 cells, luciferase reporter, HCV replication inhibitor project, primary screen (AID 1109).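 Further: huh7 hepatoma cells harbouring a luciferase neomycin HCV replicon reporter; luciferase luminescence as measure of HCV replicon replication; test concentration not given here.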 The conditions noted are these: Huh7 HCV replicon luciferase reporter, 48 h; higher = more signal. For orientation: Reporter assays use an easily measured gene product as a stand-in for the process of interest.
Assay [3] concerns the target Left-right determination factor 2 (Homo sapiens) (UniProt O00292). Put plainly: small molecules binding LEFTY2 protein – biochemical, small-molecule microarray, 635 nm fluorescence scan, primary screen (AID 1110). The note with it: higher = more signal.
The target of assay [4] is Calmodulin-1 (Homo sapiens) (UniProt P0DP23). Briefly: small molecules binding calmodulin-1 with EGTA – biochemical, small-molecule microarray, Cy5-labelled CALM1, profiling panel (AID 1111).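 Further: labelled calmodulin applied in Tris saline Tween buffer holding calcium plus EGTA and DTT.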 The note with it: Cy5-CALM1 binding fluorescence, higher = more signal.
The target is the same in assay [5]. Briefly: small molecules binding Ca-loaded calmodulin-1 – biochemical, small-molecule microarray, Cy5-labelled CALM1, plus calcium, artefact control for SMM control-protein annotation, profiling panel (AID 1112).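 Further: score merges spot fluorescence with signal to noise from triplicate slides.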 The conditions noted are these: Cy5-CALM1 binding fluorescence, higher = more signal.
The nature of assay [6]: probe aWnt5a binding to arrayed compounds – biochemical, biotinylated probe, 635/667 nm fluorescence, primary screen (AID 1113).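 Further: score merges 667 nm fluorescence intensity with signal-to-noise per printed feature.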 The note with it: small-molecule microarray, higher = more signal.
Assay [7] can be described thus: probe aShh binding to arrayed compounds – biochemical, biotinylated probe, 635/667 nm fluorescence, primary screen (AID 1114).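 Further: probe is biotin-labelled aShh protein from a stem cell growth factor screen; measures binding of labelled protein to compounds printed on the slide; score merges feature fluorescence at 667 nm with signal-to-noise.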 The note with it: small-molecule microarray, higher = more signal.
A short description of assay [8]: probe aNog binding to arrayed compounds – biochemical, biotinylated probe, 635/667 nm fluorescence, primary screen (AID 1115).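 Further: probe is biotinylated aNog protein used at 0.15 µg/mL for 1 h at 4 C; z-score combines 667 nm fluorescence of each spot with its signal to noise.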 The note with it: small-molecule microarray, higher = more signal.
Assay [9] has as its target Torsin-1A-interacting protein 1 (Homo sapiens) (UniProt Q5JTV8). Briefly: compound microarray binding of lysate hLAP1 – cell lysate, small-molecule microarray, COS7 lysate, 635/667 nm fluorescence, primary screen (AID 1116). The conditions noted are these: 635 nm fluorescence, higher = more signal.
Assay [10] concerns the target Alpha-bungarotoxin (Bungarus multicinctus) (UniProt P60615). Briefly: compounds binding labelled alpha-BTX control protein – biochemical, small-molecule microarray, Alexa647 label, 635/667 nm fluorescence, artefact control for SMM control protein annotation, profiling panel (AID 1117). The note with it: alpha-BTX-A647 binding fluorescence, higher = more signal.
A further assay deals with Albumin (Bos taurus) (UniProt P02769). Put plainly: compounds binding labelled BSA control protein – biochemical, small-molecule microarray, Alexa647 label, 635/667 nm fluorescence, artefact control for SMM control protein annotation, profiling panel (AID 1118).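 Further: score merges 667 nm emission intensity and signal-to-noise per printed compound spot.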 The note with it: BSA-A647 binding, fluorescence 635 nm, higher = more signal.
A short description of assay [11]: probe aXIP binding to arrayed compounds – biochemical, NeuroSMM set, 635/667 nm fluorescence, primary screen (AID 1119).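 Further: probe is the protein aXip251-270 applied at 1 µg/mL to compound-printed slides; binding of probe to printed compounds measured as 667 nm fluorescence plus signal to noise.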 The note with it: small-molecule microarray, higher = more signal, called active from +8 up or from −8 down.
Assay [12] in a line: probe aNOTCH3 binding on compound microarray – biochemical, small-molecule microarray, 635/667 nm fluorescence, primary screen (AID 1120).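 Further: probe is a biotin-tagged antibody raised against NOTCH3 rather than NOTCH3 protein; score merges spot fluorescence near 667 nm with spot signal to noise.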 The conditions noted are these: higher = more signal.
Assay [13] can be described thus: probe aNOTCH2 binding on compound microarray – biochemical, small-molecule microarray, 635/667 nm fluorescence, primary screen (AID 1121).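 Further: score merges feature fluorescence read at 667 nm with its signal to noise.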 The conditions noted are these: higher = more signal.
In assay [14] the target is Carbonic anhydrase 2 (Homo sapiens) (UniProt P00918). Put plainly: compounds binding carbonic anhydrase 2 – biochemical, small-molecule microarray, Alexa647-labelled CAII, profiling panel (AID 1122). The conditions noted are these: CAII-A647 binding fluorescence, higher = more signal.
The nature of assay [15]: COS7 lysate on small-molecule microarray, probe aHis, 635 nm (AID 1123).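 Further: z-score combines 667nm fluorescence intensity with signal-to-noise per printed compound spot.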 The note with it: COS7 cell lysate, fluorescence, higher = more signal.
A short description of assay [16]: probe aLAP1 signal on lysate-treated microarray – cell lysate, small-molecule microarray, COS7 lysate, primary screen (AID 1124).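 Further: lysate comes from COS7 cells expressing LAP1 and is applied at 0.3 µg/mL; score merges spot fluorescence near 667 nm with signal-to-noise over triplicate slides.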 The note with it: probe aLAP1, fluorescence, higher = more signal.
A further assay concerns Sam68 (KHDRBS1). Put plainly: compounds binding KHDRBS1 protein – biochemical, small-molecule microarray, 635 nm fluorescence, primary screen (AID 1125).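 Further: score merges 667 nm channel intensity with signal to noise over triplicate slides.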 The note with it: higher = more signal.
Assay [17] deals with Chordin-like protein 2 (CHRDL2). Briefly: compounds binding chordin-like 2 – biochemical, small-molecule microarray, 635 nm fluorescence, primary screen (AID 1126).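 Further: printed compound slides probed with Chrdl2 protein at 4 µg/mL for 1 h at 4 C; score merges 667 nm emission intensity with signal to noise over three replicate slides.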 The note with it: fluorescence 635 nm, higher = more signal.
In assay [18] the target is Concanavalin-A (Canavalia ensiformis) (UniProt P02866). Put plainly: compounds binding concanavalin A lectin – biochemical, small-molecule microarray, Alexa647 label, 635 nm, artefact control for SMM control protein annotation, primary screen (AID 1127).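 Further: z combines 667 nm emission intensity with signal-to-noise across three replicate slides.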 The conditions noted are these: ConA-A647 binding fluorescence, higher = more signal.
Concanavalin-A (Canavalia ensiformis), sequence (P02866 whole entry, looked up): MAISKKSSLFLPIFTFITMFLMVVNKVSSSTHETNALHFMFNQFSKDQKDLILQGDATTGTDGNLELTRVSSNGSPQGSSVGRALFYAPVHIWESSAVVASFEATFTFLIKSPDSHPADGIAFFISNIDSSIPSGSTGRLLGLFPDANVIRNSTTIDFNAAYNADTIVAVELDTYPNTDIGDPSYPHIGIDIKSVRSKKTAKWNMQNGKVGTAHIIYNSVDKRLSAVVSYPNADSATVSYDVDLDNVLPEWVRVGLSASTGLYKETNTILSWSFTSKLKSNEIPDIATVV

Alpha-bungarotoxin (Bungarus multicinctus), sequence (P60615 whole entry, looked up): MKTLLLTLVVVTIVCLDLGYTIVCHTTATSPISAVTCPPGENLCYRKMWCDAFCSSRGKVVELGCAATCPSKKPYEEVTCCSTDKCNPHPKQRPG
Albumin (Bos taurus), sequence (P02769 whole entry, looked up): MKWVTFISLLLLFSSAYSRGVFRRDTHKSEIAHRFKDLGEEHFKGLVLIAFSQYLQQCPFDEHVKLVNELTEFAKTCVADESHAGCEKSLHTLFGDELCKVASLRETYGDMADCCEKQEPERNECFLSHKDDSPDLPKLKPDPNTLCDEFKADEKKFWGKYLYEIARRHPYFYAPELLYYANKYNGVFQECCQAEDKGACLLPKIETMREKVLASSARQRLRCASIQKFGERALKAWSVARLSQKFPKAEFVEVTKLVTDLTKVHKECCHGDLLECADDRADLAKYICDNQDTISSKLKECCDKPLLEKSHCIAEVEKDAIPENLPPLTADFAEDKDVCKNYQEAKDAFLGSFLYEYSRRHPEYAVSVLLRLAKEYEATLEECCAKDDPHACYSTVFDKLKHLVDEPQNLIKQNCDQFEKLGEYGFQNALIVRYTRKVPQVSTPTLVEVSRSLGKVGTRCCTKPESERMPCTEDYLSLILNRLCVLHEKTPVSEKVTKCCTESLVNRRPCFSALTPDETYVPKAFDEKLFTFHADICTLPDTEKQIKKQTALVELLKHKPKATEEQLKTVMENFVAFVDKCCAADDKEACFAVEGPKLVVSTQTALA
Torsin-1A-interacting protein 1 (Homo sapiens), sequence (Q5JTV8 whole entry, looked up): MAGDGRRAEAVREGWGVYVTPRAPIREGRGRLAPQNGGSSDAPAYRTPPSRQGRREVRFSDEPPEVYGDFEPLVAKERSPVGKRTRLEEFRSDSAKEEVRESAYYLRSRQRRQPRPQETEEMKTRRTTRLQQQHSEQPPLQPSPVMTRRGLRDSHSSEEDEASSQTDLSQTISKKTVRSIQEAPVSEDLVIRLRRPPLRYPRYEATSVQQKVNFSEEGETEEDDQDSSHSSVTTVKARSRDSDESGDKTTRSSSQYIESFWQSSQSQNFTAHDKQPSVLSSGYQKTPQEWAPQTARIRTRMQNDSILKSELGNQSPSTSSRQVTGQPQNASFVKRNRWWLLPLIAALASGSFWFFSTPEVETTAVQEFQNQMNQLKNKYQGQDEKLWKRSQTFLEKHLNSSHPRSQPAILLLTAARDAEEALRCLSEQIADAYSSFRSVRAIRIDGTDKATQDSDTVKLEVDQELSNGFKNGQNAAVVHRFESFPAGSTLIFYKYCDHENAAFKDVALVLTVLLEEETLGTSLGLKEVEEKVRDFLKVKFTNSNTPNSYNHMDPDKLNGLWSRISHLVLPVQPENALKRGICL
Left-right determination factor 2 (Homo sapiens), sequence (O00292 whole entry, looked up): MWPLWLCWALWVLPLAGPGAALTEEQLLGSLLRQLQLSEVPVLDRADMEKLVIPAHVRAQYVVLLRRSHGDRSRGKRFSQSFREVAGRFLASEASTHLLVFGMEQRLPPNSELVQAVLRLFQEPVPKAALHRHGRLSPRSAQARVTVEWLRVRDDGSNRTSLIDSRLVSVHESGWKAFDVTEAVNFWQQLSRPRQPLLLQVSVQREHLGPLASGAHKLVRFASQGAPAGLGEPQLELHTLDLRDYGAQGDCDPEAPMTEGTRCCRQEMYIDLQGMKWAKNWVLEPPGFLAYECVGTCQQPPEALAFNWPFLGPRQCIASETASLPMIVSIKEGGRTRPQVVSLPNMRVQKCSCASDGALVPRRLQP

In the case of `Cc1c(NC(=O)/C(C#N)=C/C=C/c2ccccc2[N+](=O)[O-])c(=O)n(-c2ccccc2)n1C`, the composite z-score was 0.475 in [1]; 0.34 in [3]; 0.517 in assay [4]; 0.188 in assay [5]; -0.092 in assay [6]; -0.292 in assay [7]. The composite z-score in assay [8] was -0.527; in [9] it was 0.37; in assay [10] it was 0.556; in the assay with Albumin (Bos taurus), 0.974; in [12] it was -0.0903; in assay [13], -0.0234. Moreover, the composite z-score came out at 0.643 in assay [14]; 1.11 in assay [15]; 1.04 in assay [16]; 0.708 in the assay with Sam68 (KHDRBS1); 0.704 in [17]; 0.761 in [18]. Moreover, the z-score in [2] is -2.79. In assay [11], the composite Z-score was -0.148 (inactive).

For `[N-]=[N+]=NCc1ccccc1[C@H]1OC(c2ccc(OCCCO)cc2)=N[C@@]1(CCS(=O)(=O)c1ccccc1)C(N)=O`, the composite z-score was 1.11 in assay [1]; 0.264 in [3]; 0.145 in [4]; 0.257 in assay [5]; -0.096 in assay [6]; 0.265 in assay [7]. Moreover, the composite z-score in assay [8] was found to be 1.4; in assay [9] it was 1.47; in assay [10] it was 2.43; in the assay with Albumin (Bos taurus), 0.736; in assay [12], 0.302; in assay [13] it was 0.123. Besides, the composite z-score in assay [14] was 0.878; in assay [15], 3.31; in [16], 1.71; with Sam68 (KHDRBS1), 1.3; in [17], -0.0208; in assay [18] it was 1.2. In assay [2], this compound had a z-score of -0.281. In addition, in [11], the composite Z-score is 0.0553 (inactive).

For the compound `C=CCC(OC(C)=O)[C@@H]1[C@@H](N(Cc2cc3ccccc3o2)C(=O)c2ccc(C)cc2)c2cc(OCCCO)ccc2N1C(=O)Cc1ccc2ccccc2c1` (stereo not given in full), the composite z-score in assay [1] was -0.494; in assay [3] it was 0.081; in [4] it was -0.0956; in [5], -0.147; in assay [6] it was 0.103; in [7], -0.13. In addition, the composite z-score in assay [8] is -0.322; in assay [9], 0.102; in [10] it was -0.319; in the assay with Albumin (Bos taurus) it was 0.324; in assay [12] it was 0.0311; in assay [13] it was -0.0077. Further, the composite z-score in assay [14] is -0.138; in [15], 0.0465; in assay [16], -0.057; in the assay on Sam68 (KHDRBS1) it was -0.366; in assay [17], 0.208; in assay [18] it was -1.56. The compound also came in with a z-score in assay [2] of -0.185. Moreover, the composite Z-score in [11] is 0.0991 (inactive).

Turning to `CCCC=C(CCC)[C@@H](NP(=O)(c1ccccc1)c1ccccc1)c1ccc(C(F)(F)F)cc1`, the composite z-score in assay [1] was 1.13; in [3] it was 0.0293; in [4] it was 0.0848; in [5] it was -0.33; in [6], 0.474; in assay [7], 0.135. For the same compound, the composite z-score was -0.301 in assay [8]; 0.145 in assay [9]; 0.109 in assay [10]; 0.179 in the assay with Albumin (Bos taurus); 0.26 in [12]; 0.0684 in assay [13]. Besides, the composite z-score in assay [14] is -0.0457; in assay [15] it was 0.442; in assay [16], 0.207; with Sam68 (KHDRBS1), 1.14; in assay [17], -0.13; in assay [18], -0.482. This compound returned a z-score in [2] of -0.475. Also, the composite Z-score in assay [11] is -0.349 (inactive).

For `CN(C)C(=O)[C@@]1(Cc2ccccc2N=[N+]=[N-])COC(c2ccc(OCCCO)cc2)=N1`, the composite z-score in [1] is 1; in [3] it was -0.475; in [4], 1.32; in assay [5], 0.202; in assay [6] it was 0.212; in assay [7] it was 0.661. The composite z-score in [8] was -1.05; in assay [9], 1.04; in assay [10], 1.55; with Albumin (Bos taurus), 0.623; in assay [12] it was 0.12; in assay [13], -0.268. Besides, the composite z-score in [14] stood at 0.71; in assay [15], 1.89; in assay [16], 0.0648; in the assay with Sam68 (KHDRBS1), 0.905; in assay [17] it was 0.118; in [18] it was 1.12. In addition, the z-score in assay [2] was -1.69. Also, in [11], the composite Z-score is 1.69 (inactive).
